TDP1 cell CPT: DT40-hTDP1 cell growth loss with CPT. Potency, µM (series often up to 46.2 µM), for the others: at the top dose activity change, negative = growth inhibition, usual class: inhibitors. AID 686979. 420,000 compounds, 12% hits. chicken DT40 Tdp1-/-;hTDP1 cells + 20 nM CPT, ATP luminescence, 48 h; note: nearly all actives have a fitted effect of over 55% in size
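Chicken DT40 Tdp1-/- cells stably complemented with human TDP1 were seeded at 400 cells/well in medium containing 20 nM camptothecin, exposed to pin-transferred compounds, and grown at 37 °C for at least 48 hr. Viability was read as ATP luminescence.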
GCN5L2 inh: inhibitors of human GCN5L2 histone acetyltransferase. Q92830. GCN5L2 HAT assay, ThioGlo1 CoA-SH fluorescence. Potency, µM (top dose mostly 58.9 µM), inactives show at the highest dose activity change, negative = inhibition, hits mostly inhibitors. 390,000 compounds, 0.21% hits
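Titration-based screen in which CoA formation is detected via maleimide probe ThioGlo1 (50uM) turning fluorescent on thiol reaction; substrates H3(1-25) 75uM and acetyl-CoA 70uM, GCN5L2 20nM, 20 min incubation at room temperature.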
TDP1 inh: TDP1 (human) enzyme inhibition. Q9NUW8. recombinant TDP1, AlphaScreen DNA substrate cleavage. Potency, µM (doses to about 130 µM), inactives show at the highest dose activity change, negative = inhibition, usual class: inhibitors. 350,000 compounds, 0.28% hits; note: nearly all actives have a fitted effect of over 40% in size
Target sequence (Q9NUW8 whole entry, looked up): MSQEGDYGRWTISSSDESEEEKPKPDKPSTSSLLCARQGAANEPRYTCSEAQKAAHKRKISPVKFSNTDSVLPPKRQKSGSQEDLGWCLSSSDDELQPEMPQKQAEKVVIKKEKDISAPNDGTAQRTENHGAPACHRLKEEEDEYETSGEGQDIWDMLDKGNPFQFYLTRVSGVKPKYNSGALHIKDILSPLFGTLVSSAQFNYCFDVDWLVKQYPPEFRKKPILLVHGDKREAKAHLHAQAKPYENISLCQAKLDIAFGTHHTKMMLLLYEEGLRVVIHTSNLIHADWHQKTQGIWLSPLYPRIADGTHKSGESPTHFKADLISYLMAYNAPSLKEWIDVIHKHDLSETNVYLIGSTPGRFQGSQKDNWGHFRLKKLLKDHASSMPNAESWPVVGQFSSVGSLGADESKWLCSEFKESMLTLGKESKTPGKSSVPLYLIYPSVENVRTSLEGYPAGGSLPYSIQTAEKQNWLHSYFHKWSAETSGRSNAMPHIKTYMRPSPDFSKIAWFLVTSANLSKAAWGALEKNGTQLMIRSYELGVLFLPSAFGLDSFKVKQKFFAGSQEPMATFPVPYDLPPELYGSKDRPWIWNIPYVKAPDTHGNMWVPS
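Steps: enzyme plus compound, 15 min RT; add biotin/phosphotyrosine-FITC oligonucleotide (15 nM final), react 5 min; add donor/acceptor beads (10 ug/ml final), 10 min; read AlphaScreen. Tdp1 at 1 nM final.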
PLK1 PBD block: PLK1 (human) polo-box domain binding inhibition | Plk1 PBD binding of FITC phosphopeptide, fluorescence polarization | 360,000 compounds, 2.8% hits | Potency, µM, for inactives: max response, negative = inhibition, hits mostly inhibitors; note: series mostly up to about 57 µM; nearly all actives have a fitted effect of over 65% in size
VDR inhibitor: blocks the human vitamin D receptor | Potency, µM, for the others: max response, negative = inhibition, most hits filed as inhibitors | VDR-SRC2-3 peptide fluorescence polarization, 2 h | 400,000 compounds, 0.93% hits | AID 504847 | P11473
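Fluorescence polarization assay of small-molecule disruption of VDR binding to coregulator peptide SRC2-3. Compounds and controls pin-transferred, then read after 2 h incubation at ambient room temperature.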
TDP1 cell noCPT: qHTS for Inhibitors of human tyrosyl-DNA phosphodiesterase 1 (TDP1): qHTS in cells in absence of CPT; Potency, µM (top dose mostly 46.2 µM), for the others: top-dose activity change, negative = growth inhibition, actives largely listed as inhibitors; 420,000 compounds, 15% hits; AID 686978, 2013; DT40 Tdp1-/- hTDP1 cells, no CPT, ATP luminescence, 48 h; note: nearly all actives have a fitted effect of over 55% in size
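Chicken DT40 Tdp1-/- cells stably complemented with human TDP1 were seeded at 400 cells/well with DMSO in place of 20 nM camptothecin. After compound pinning, cells grew at least 48 hr at 37 °C; viability read by CellTiter-Glo luminescence.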
The depositor's hits bear a star; ? = inconclusive; / = no result shown; ! = a repeat was not active; [ ] = another dose, or the depositor's remark. Only some compounds are listed: those with a hit (about 18% of all), similar ones and a draw of the others. Calls come from the whole dose curve; as a rule, active = well fitted curve in the direction sought with a large enough effect; inconclusive = small, poorly fitted or top-dose-only effect, or another doubt; inactive = no such curve, though single readings can be large; an effect the other way counts as inactive or inconclusive. % is set by controls: 0 for no effect and ±100 for the full control effect; potency is the fitted concentration of half-maximal effect.

SMILES	TDP1 cell CPT	GCN5L2 inh	TDP1 inh	PLK1 PBD block	VDR inhibitor	TDP1 cell noCPT
CCN(CC)CCNC(=S)Nc1ccc2nc(N3CCN(C)CC3)cc(C)c2c1	25.9µM*	-4.2%	/	-6.7%	-7.5%	16.4µM*
COCCCNc1ccn2nc(-c3ccc(OCc4ccccc4)cc3)cc2n1	16.4µM*	/	/	-1.9%	/	?
O=C(CSc1nc2ccccc2o1)N1c2ccccc2Sc2ccc(C(F)(F)F)cc21	?	-9.0%	3.5%	5.1%	0.6%	20.6µM*
Cc1cc(-c2c(C)[nH]n(-c3ccc(Cl)cc3)c2=O)n[nH]1	7.31µM*	-4.4%	11.8%	-7.3%	3.0%	13µM*
COc1cccc(N2C(=O)N(Cc3ccc(C#N)cc3)c3ccccc3S2(=O)=O)c1	4.7%	-11.6%	-1.5%	/	6.2%	-30.0%
COc1ccc(-c2cn(CC[C@@H]3CC[C@H](NC(=O)Cc4ccccn4)[C@@H](CO)O3)nn2)cc1	-5.9%	/	/	-21.5%	/	-7.0%
COc1cccc(NC(=O)[C@H](C)NC(=O)C2CCN(S(=O)(=O)c3ccc(C)cc3)CC2)c1	-0.6%	1.0%	/	5.6%	33.1%	-6.3%
O=S(=O)(c1ccc(Oc2ncnc3scc(-c4ccccc4)c23)cc1)N1CCOCC1	23.1µM*	-7.8%	4.2%	-10.7%	0.7%	18.4µM*
COc1ccccc1-c1sc2ccccc2c1-c1ccc(OCCN2CCOCC2)cc1	?	-12.8%	5.6%[56.1 µM]	1.8%	-12.4%	13µM*
Cc1ccc(CONC(=O)c2ccc(OC(F)F)cc2)cc1	-18.4%	-13.6%	4.9%	-8.2%	-19.6%	3.0%
Cc1ccc(NC(=O)Cn2c(=O)n(CCCCC(=O)NCc3ccccc3Cl)c(=O)c3ccccc32)cc1	?	-4.9%	3.6%	/	9.1%	23.1µM*
CCCCC(=O)N1C(C)CCC1C (centres undefined)	8.2%	/	/	23.8µM*	/	2.8%
O=C(Nc1ccc(Oc2cccnc2)cc1)C1CCN(Cc2cccc(Cl)c2)CC1	18.4µM*	3.9%	3.5%	-7.5%	8.1%	?
Cc1ccc(NC(=O)CCc2nnc3n(CC(C)C)c(=O)c4ccccc4n23)cc1C	25.9µM*	-1.0%	1.0%	/	0.4%	23.1µM*
CN(C)c1ncc2ncc(=O)n(C3CC3)c2n1	?	-14.7%	/	/	-10.9%	-30.0%
O=C1CC/C=C\C[C@@H](CC(=O)N(CCO)Cc2ccccc2)C(=O)NC[C@@H](c2ccccc2)O1	-1.6%	-7.7%	0.2%	-9.6%	11.9%	-26.3%
Cc1c(C(=O)N(Cc2ccccc2)C(C)C)oc2ccc(S(=O)(=O)N3CCOCC3)cc12	?	-6.2%	2.8%	29.9µM*	-11.7%	-21.0%
CCCCCC1CCC(C(=O)NCCN2CCOCC2)CC1 (centres undefined)	-1.0%	8.9%	/	2.5%	-21.6%	-14.7%
CCOc1ccc(OCC)c(NC(=O)CN(c2ccc(C)cc2)S(=O)(=O)c2c(C)noc2C)c1	?	-9.7%	2.0%	-22.4%	15.9%	23.1µM*
CC(C)COC(=O)C(C#N)c1nc2ccccc2nc1N1CCN(Cc2ccccc2)CC1 (centres undefined)	?	-5.0%	3.1%	-4.8%	7.6%	?
COc1ccc(OC)c(NS(=O)(=O)c2cccc3cccnc23)c1	-5.0%	3.8%	/	-8.7%	14.2%	-29.2%
C=CCN(CC=C)C(=S)NC(=O)c1ccc([N+](=O)[O-])cc1	5.8µM*	-3.0%	2.3%	-3.9%	?	3.66µM*
Cc1ccccc1C(=O)NC(C(=O)Nc1nc2c(s1)CCCC2)C(C)C (centres undefined)	25.9µM*	2.4%	0.0%	1.3%	-24.1%	25.9µM*
O=C(Nc1cccc(C(F)(F)F)c1)NC1CCCCC1	23.1µM*	-8.0%	-3.3%	2.7%	11.7%	?
Cc1ccc(-c2[nH]ncc2/C=C(\C#N)C(=O)NC2CCCCC2)cc1	?	-1.5%	5.1%	-0.2%	1.1%	20.6µM*
SMILES	TDP1 cell CPT	GCN5L2 inh	TDP1 inh	PLK1 PBD block	VDR inhibitor	TDP1 cell noCPT
CCOC(=O)CSc1nc(N)c(C#N)cc1C#N	-27.6%	1.1%	-10.1%	-15.0%	-6.1%	16.4µM*
CC(=NNC(=O)c1cc(C)nc2ccccc12)c1ccc(N2CCOCC2)cc1	?	-9.2%	-1.2%	-4.3%	-7.6%	?
CCOC(=O)N1CCC(NC(=O)CCc2c(C)nc3c(c(C)nn3-c3ccccc3)c2C)CC1	-18.7%	/	/	?	?	-5.0%
Cc1ccc(C(=O)OCC(=O)NNC(=O)c2ccc([N+](=O)[O-])cc2)o1	-5.4%	-10.1%	/	-1.3%	-15.2%	-10.6%
CC(C)Cc1nnc(NC(=O)CCS(=O)(=O)c2ccc(Cl)cc2)s1	20.6µM*	-26.9%	4.5%	?	-9.1%	?
CN1C(C(=O)Nc2ccc(C(=O)O)cc2)=C(O)c2ccccc2S1(=O)=O	-5.9%	-4.5%	-1.1%	-4.5%	17.7%	4.0%
Cc1c(Cl)ccc2c(C(=O)NCCCn3nccc3C)cc(-c3ccccn3)nc12	20.6µM*	-4.8%	1.0%	-4.8%	6.2%	?
O=C(Nc1cccc2c1CCCC2)c1cc([N+](=O)[O-])ccc1Cl	?	-3.2%	0.0%	-7.4%	9.1%	25.9µM*
COc1ccc(C2=NCCc3cc(OC)c(OC)cc32)cc1	?	-11.1%	0.0%	-2.3%	0.9%	20.6µM*
O=C1[C@@H](Oc2ccccc2)[C@@H](c2cccnc2)N1c1ccccc1	20.6µM*	1.7%	/	-2.6%	-24.6%	18.4µM*
CCCCC[C@H](O)/C=C/[C@@H]1[C@H]2C/C(=C/CCCC(=O)O)C[C@H]2C[C@H]1O	-24.6%	-11.2%	3.7%	/	-3.2%	-13.0%
CCn1c(C(=O)N2CCC(C(=O)N3CCN(c4cc(C)ccc4C)CC3)CC2)cc2sccc21	23.1µM*	-13.0%	4.9%	/	2.1%	16.4µM*
NC(=O)C1CCN(CC(=O)N2N=CCC2c2ccccc2)CC1 (centres undefined)	15.2%	-24.2%	-9.0%	1.0%	-16.4%	-14.9%
Cc1ccc(Nc2nc(-c3ccc(F)cc3)cs2)nc1	?	-13.1%	/	2.5%	-6.7%	?
Oc1[nH]c2c(Cl)cc(Cl)cc2c1N=NC(=S)NCC1CCCO1 (centres undefined)	3.66µM*	29.5%	6.9%	2.3%	-2.2%	4.61µM*
O=C(CSc1ncccn1)N1CCC(Cc2ccccc2)CC1	?	-0.2%	1.8%	0.2%	-7.3%	?
CC(=O)c1c(NC(=O)c2ccccc2)[nH]c(-c2ccccc2)nc1=S	?	-13.3%	1.2%	-0.2%	34.5%	23.1µM*
